Test results from PubChem BioAssay AID1159580 (chemical genetic matrix, 2015).
Out of some 5,500 compounds screened, about 2,000 (36%) were called active. About 18% were inconclusive and are not listed. Rule as the data show it: active = normalized growth mostly below about 0.91 (no sharp cut-off); inconclusive = no clear call, values can overlap the other calls; inactive = mostly above about 0.92. The list shows a part of the results.

Assay: chemical genetic growth profiling, strain panel (AID 1159580);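 also: tested at 20 µM; growth read once vehicle control cultures reached saturation at 30 °C; 1 = growth at the plate median or of vehicle wells; lower values mean less growth of the strain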
Conditions: S. cerevisiae deletion strains, growth OD

Measured: normalized growth

CC(=O)O[C@@H]1CC2C(C)(C)CCC(=O)[C@]2(C)C2CC[C@@]3(C)[C@H](c4ccoc4)OC(=O)C4OC43[C@@]21C (stereo partly specified)
inactive: locus YAL013W, strain DEP1, hits give low values 1 | locus YAL021C, strain ccr4, hits give low values 0.98 | locus YAL026C, strain drs2, hits give low values 1 | locus YAL030W, strain snc1, hits give low values 1.01 | locus YBL061C, strain skt5, hits give low values 1.01 | locus YBR009C, strain hhf1, hits give low values 1 | locus YBR021W, strain FUR4, hits give low values 0.989 | locus YBR023C, strain chs3, hits give low values 1 | locus YBR171W, strain sec66, hits give low values 0.986 | locus YBR229C, strain ROT2, hits give low values 0.996 | locus YBR231C, strain swc5, hits give low values 0.993 | locus YBR279W, strain paf1, hits give low values 1.01 | locus YCL011C, strain gbp2, hits give low values 0.984 | locus YCL016C, strain dcc1, hits give low values 1.01 | locus YCL029C, strain bik1, hits give low values 0.984 | locus YCL061C, strain MRC1, hits give low values 1.02 | locus YCL069W, strain vba3, hits give low values 0.99 | locus YCR088W, strain abp1, hits give low values 0.991 | locus YDL005C, strain med2, hits give low values 0.994 | locus YDL035C, strain GPR1, hits give low values 1.03 | locus YDL040C, strain nat1, hits give low values 0.986 | locus YDL074C, strain BRE1, hits give low values 0.994 | locus YDL101C, strain DUN1, hits give low values 0.984 | locus YDL185W, strain tfp1, hits give low values 0.981 | locus YDL192W, strain arf1, hits give low values 0.993 | locus YDR001C, strain nth1, hits give low values 0.998 | locus YDR069C, strain doa4, hits give low values 1.01 | locus YDR101C, strain arx1, hits give low values 0.991 | locus YDR137W, strain rgp1, hits give low values 1.05 | locus YDR159W, strain sac3, hits give low values 1.02 | locus YDR162C, strain NBP2, hits give low values 1.02 | locus YDR195W, strain ref2 0.941 | locus YDR297W, strain sur2, hits give low values 1 | locus YDR318W, strain mcm21, hits give low values 0.993 | locus YDR334W, strain swr1, hits give low values 0.986 | locus YDR335W, strain msn5, hits give low values 0.987 | locus YDR388W, hits give low values 0.98 | locus YDR392W, strain spt3, hits give low values 0.991 | locus YDR502C, strain sam2, hits give low values 0.973 | locus YEL003W, strain gim4, hits give low values 0.995 | locus YEL037C, strain rad23, hits give low values 0.984 | locus YEL061C, strain CIN8 (second series), hits give low values 0.987 | locus YEL061C, strain CIN8, hits give low values 1.01 | locus YER015W, strain faa2, hits give low values 1 | locus YER016W, strain bim1, hits give low values 1 | locus YER110C, hits give low values 0.978 | locus YER111C, strain swi4, hits give low values 0.987 | locus YER155C, strain BEM2 (second series), hits give low values 1.02 | locus YER155C, strain BEM2, hits give low values 0.988 | locus YER167W, strain BCK2, hits give low values 1 | locus YFR010W, strain ubp6, hits give low values 0.979 | locus YGL078C, strain dbp3, hits give low values 0.994 | locus YGL086W, strain mad1, hits give low values 0.985 | locus YGL167C, strain pmr1, hits give low values 1.01 | locus YGL173C, strain kem1, hits give low values 1.01 | locus YGL227W, strain vid30, hits give low values 0.994 | locus YGL240W, strain doc1, hits give low values 0.984 | locus YGL248W, strain PDE1, hits give low values 0.988 | locus YGL253W, strain hxk2, hits give low values 0.966 | locus YGR135W, strain pre9, hits give low values 0.973 | locus YGR229C, strain SMI1, hits give low values 1.02 | locus YGR252W, strain gcn5, hits give low values 0.952 | locus YHR013C, strain ard1, hits give low values 0.994 | locus YHR027C, strain rpn1, hits give low values 1.01 | locus YHR079C, strain IRE1 (second series), hits give low values 0.99 | locus YHR094C, strain hxt1, hits give low values 0.983 | locus YHR129C, strain ARP1, hits give low values 0.997 | locus YHR142W, strain chs7, hits give low values 0.991 | locus YHR200W, strain rpn10, hits give low values 0.975 | locus YIL066C, strain RNR3, hits give low values 1 | locus YIL073C, strain SPO22, hits give low values 1 | locus YIL125W, strain kgd1, hits give low values 0.989 | locus YIR030C, strain dcg1, hits give low values 0.987 | locus YJL092W, strain hpr5, hits give low values 0.985 | locus YJL095W, strain BCK1 (second series), hits give low values 1 | locus YJL095W, strain BCK1, hits give low values 0.988 | locus YJL115W, strain asf1, hits give low values 0.994 | locus YJL129C, strain trk1, hits give low values 0.996 | locus YJL134W, strain LCB3, hits give low values 0.998 | locus YJL154C, strain vps35, hits give low values 1 | locus YJL164C, strain tpk1, hits give low values 1.01 | locus YJL166W, strain qcr8, hits give low values 1.02 | locus YJL168C, strain set2, hits give low values 0.988 | locus YJL187C, strain SWE1 (second series), hits give low values 0.977 | locus YJL187C, strain SWE1, hits give low values 1 | locus YJR043C, strain POL32, hits give low values 1.02 | locus YKL009W, strain mrt4, hits give low values 1.01 | locus YKL068W, hits give low values 0.992 | locus YKL085W, strain MDH1 (second series), hits give low values 1 | locus YKL085W, strain MDH1, hits give low values 1 | locus YKL160W, strain elf1, hits give low values 1.02 | locus YKL190W, strain CNB1, hits give low values 1.01 | locus YKR001C, strain vps1, hits give low values 0.983 | locus YKR026C, strain gcn3, hits give low values 1 | locus YKR091W, strain srl3, hits give low values 1 | locus YLL001W, strain dnm1, hits give low values 1.03 | locus YLL026W, hits give low values 1.01 | locus YLL041C, strain sdh2, hits give low values 0.993 | locus YLR027C, strain aat2, hits give low values 1.01 | locus YLR039C, strain RIC1, hits give low values 1.06 | locus YLR058C, strain SHM2, hits give low values 0.992 | locus YLR102C, strain apc9, hits give low values 0.987 | locus YLR221C, strain rsa3, hits give low values 1 | locus YLR258W, strain gsy2, hits give low values 0.996 | locus YLR262C, strain YPT6 (second series), hits give low values 1.03 | locus YLR262C, strain YPT6, hits give low values 1.1 | locus YLR268W, strain sec22, hits give low values 0.994 | locus YLR320W, strain mms22, hits give low values 1.01 | locus YLR342W, strain FKS1 (second series), hits give low values 1.05 | locus YLR342W, strain FKS1, hits give low values 1.01 | locus YLR357W, strain rsc2, hits give low values 0.97 | locus YLR370C, strain arc18, hits give low values 0.983 | locus YLR371W, strain rom2, hits give low values 0.992 | locus YLR384C, strain iki3, hits give low values 0.997 | locus YLR418C, strain cdc73, hits give low values 0.956 | locus YML016C, strain PPZ1, hits give low values 0.999 | locus YML032C, strain rad52, hits give low values 0.986 | locus YML120C, strain ndi1, hits give low values 1 | locus YML124C, strain tub3, hits give low values 0.994 | locus YMR058W, strain fet3, hits give low values 0.999 | locus YMR078C, strain ctf18, hits give low values 1 | locus YMR125W, strain sto1, hits give low values 0.987 | locus YMR129W, hits give low values 1.01 | locus YMR205C, strain PFK2, hits give low values 1.04 | locus YMR223W, strain ubp8, hits give low values 0.996 | locus YMR231W, strain pep5, hits give low values 0.97 | locus YMR307W, strain GAS1, hits give low values 1.07 | locus YNL067W, strain RPL9B, hits give low values 0.987 | locus YNL071W, strain lat1, hits give low values 0.993 | locus YNL209W, strain ssb2, hits give low values 1.01 | locus YNL233W, strain BNI4, hits give low values 1 | locus YNL248C, strain rpa49, hits give low values 0.996 | locus YNL250W, strain rad50, hits give low values 0.978 | locus YNL271C, strain bni1, hits give low values 0.97 | locus YNL298W, strain CLA4, hits give low values 0.996 | locus YNL307C, strain MCK1, hits give low values 0.986 | locus YNL322C, strain KRE1 (second series), hits give low values 0.99 | locus YNR049C, strain mso1, hits give low values 1 | locus YNR052C, strain pop2, hits give low values 0.966 | locus YOL006C, strain TOP1, hits give low values 1.05 | locus YOL012C, strain htz1 0.864 | locus YOL147C, strain pex11, hits give low values 0.982 | locus YOR001W, strain rrp6, hits give low values 0.973 | locus YOR061W, strain CKA2, hits give low values 0.998 | locus YOR069W, strain VPS5, hits give low values 0.99 | locus YOR070C, strain gyp1, hits give low values 1 | locus YOR080W, strain dia2, hits give low values 1 | locus YOR083W, strain WHI5, hits give low values 1.02 | locus YOR106W, strain vam3, hits give low values 1.01 | locus YOR136W, strain idh2, hits give low values 0.993 | locus YOR144C, strain elg1, hits give low values 0.988 | locus YOR184W, strain ser1, hits give low values 1.02 | locus YOR265W, strain rbl2, hits give low values 0.996 | locus YOR270C, strain vph1, hits give low values 1.02 | locus YOR290C, strain snf2, hits give low values 0.981 | locus YOR316C, strain cot1, hits give low values 0.984 | locus YPL051W, strain arl3, hits give low values 1.02 | locus YPL055C, strain LGE1, hits give low values 1.02 | locus YPL078C, strain atp4, hits give low values 1.02 | locus YPL106C, strain sse1, hits give low values 0.996 | locus YPL240C, strain hsp82, hits give low values 0.999 | locus YPR119W, strain clb2, hits give low values 0.981 | locus YPR141C, strain kar3, hits give low values 0.996 | locus YPR163C, strain tif3, hits give low values 0.975 | locus YPR167C, strain met16, hits give low values 0.985 | strain wtn01, hits give low values 1
